Experimental data published in PubChem BioAssay.
Several values for one entry are separate records, joined by “and”; a condition that tells them apart may be missing. Equal values may be shown once. Results filed as inconclusive are left out. Activity calls are given as the source filed them. Unless noted, the limit is not given here; nearly all actives have AC50 up to about 30 µM.

Assays:
[1] = growth inhibition of DIPG glioma cells, dose response, cell-based, JHH-DIPG-1, MIPE4.0, CellTiter-Glo, qHTS (AID 1347062; cut-off not given, nearly all actives have AC50 up to about 27 µM;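 as to AC50: cells exposed to compound for two days before readout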); settings: JHH-DIPG-1 viability, CellTiter-Glo ATP luminescence
[2] = growth inhibition of DIPG glioma cells, dose response, cell-based, SU-DIPG-IV, MIPE4.0, CellTiter-Glo, qHTS (AID 1347063); settings: SU-DIPG-IV viability, CellTiter-Glo ATP luminescence;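 also: compound exposure lasted 48 hours before the viability readout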
[3] = SU-DIPG-VI glioma cell viability, MIPE4.0 library, CellTiter-Glo luminescence, qHTS (AID 1347066); settings: CellTiter-Glo ATP luminescence;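 also: cells exposed to compound for 48 hours before readout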
[4] = growth inhibition of DIPG glioma cells, dose response, cell-based, SU-DIPG-XIII, MIPE5.0, CellTiter-Glo, qHTS (AID 1347064; cut-off not given, nearly all actives have AC50 up to about 23 µM;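 as to AC50: cells exposed to compound for 48 hours before the viability read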); settings: SU-DIPG-XIII viability, CellTiter-Glo ATP luminescence
[5] = viability loss in pontine glioma line – cell-based, SU-DIPG-XXV, MIPE5.0, CellTiter-Glo, qHTS, dose response (AID 1347065; cut-off not given, nearly all actives have AC50 up to about 26 µM;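 also: cells exposed to compound for 48 hours before ATP readout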); settings: CellTiter-Glo ATP luminescence
[6] = JHH-DIPG-1 glioma cell viability, MIPE5.0 library, CellTiter-Glo luminescence, qHTS (AID 1347067; cut-off not given, nearly all actives have AC50 up to about 26 µM;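 also: cells exposed to compound for 48 hours before readout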); settings: JHH-DIPG-1 glioma viability, CellTiter-Glo ATP luminescence
[7] = SU-DIPG-XXV glioma cell viability, MIPE5.0 library, qHTS (AID 1347068; cut-off not given, nearly all actives have IC50 up to about 30 µM;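 as to IC50: cells exposed to compound for 48 hours before viability readout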)
[8] = sensitizers of A549 cells to miR-34 induction, primary screen, imaging, A549 dox-inducible miR-34, nuclei and caspase counts (AID 1347080;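 active = compounds whose cell count with miR-34 switched on is under 0.7 times the count with it off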); settings: A549 miR-34 inducible, Hoechst nuclei count, 48 h
[9] = survival rescue of mitochondrial mutant cells in low glucose, primary screen, MELAS cybrids, Rieske KO mouse fibroblasts, CellTiter-Glo (AID 1508586;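 active = mean z-score across replicates of 1.96 or higher in either the MELAS or the Rieske mutant cell line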;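 also: z relative to plate mean and SD of compound and empty wells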)
[10] = modifiers of HSF1 nuclear foci, imaging, Selleck Cancer Library (AID 1347162; in the data active = plate-normalised HSF1 focus index below about 0.46); settings: human cells, at 10 µM; SSMD: measured here: HSF1 foci SSMD mean; cell count: measured here: cell number; plate-normalised HSF1 focus index: stronger effect = lower value
[11] = stronger effect = lower value, cell number ratio, induced over uninduced
[12] = measured here: relative caspase fold change +Dox/-Dox
[13] = measured here: total cells with miR-34 induction, stronger effect = lower value
[14] = measured here: total cells without miR-34 induction
[15] = MELAS cybrid survival, CellTiter-Glo 48 h, stronger effect = higher value
[16] = Rieske KO mouse fibroblast survival, CellTiter-Glo 72 h

Structure (SMILES): C=CC(=O)Nc1cc(NC(=O)c2ccc(C)c(NC(=O)c3ccno3)c2)cc(C(F)(F)F)c1
- AC50 [1]: 16.6 µM (active)
- AC50 [2]: 18.7 µM (active)
- AC50 [3]: 16.6 µM (active)

Structure (SMILES): COc1ccc2c(Oc3ccc(NC(=O)c4c(C)n(CC(C)(C)O)n(-c5ccccc5)c4=O)cc3F)ccnc2c1
- outcome [1]: inactive
- outcome [4]: inactive
- AC50 [5]: 20.9 µM (active)
- outcome [3]: inactive
- AC50 [6]: 20.9 µM (active)
- outcome [7]: inactive

Structure (SMILES): c1ccc(CNc2nc(N3CCOc4ccccc43)nc3c2CCCC3)cc1
- outcome [1]: inactive
- AC50 [4]: 16.6 µM (active)

Structure (SMILES): CN[C@@H]1[C@@H](O)[C@@H](O[C@@H]2[C@@H](O)[C@H](O[C@H]3O[C@H](CN)[C@@H](O)[C@H](O)[C@H]3O)[C@@H](N)C[C@H]2NC(=O)[C@@H](O)CN)OC[C@]1(C)O
- outcome [1]: inactive
- outcome [2]: inactive
- outcome [3]: inactive

Structure (SMILES): N#Cc1c(C2CCNCC2)cc(-c2c(O)cccc2OCC2CC2)nc1N
- AC50 [1]: 23.5 µM (active)
- AC50 [2]: 13.2 µM (active)
- IC50 [7]: 20.9 µM (active)

Structure (SMILES): CCc1nc(-c2cccc(C)c2)c(-c2ccnc(NC(=O)c3ccccc3)c2)s1
- outcome [1]: inactive
- outcome [2]: inactive
- fold change [8, 11]: 0.974 (inactive)
- fold change [8, 12]: 0.928
- cell count [8, 13]: 5690
- cell count [8, 14]: 5840
- z-score [9, 15]: 0.655 (inactive)
- z-score [9, 16]: 0.137

Structure (SMILES): CNC1[C@@H](O)C(O[C@@H]2C(O)C(O[C@H]3O[C@H]([C@@H](C)NC)CC[C@H]3N)[C@@H](N)C[C@H]2N)OC[C@]1(C)O (some centres undefined)
- outcome [1]: inactive
- outcome [2]: inactive
- outcome [3]: inactive

Structure (SMILES): CC(C)(C)c1nc(-c2cccc(NS(=O)(=O)c3c(F)cccc3F)c2F)c(-c2ccnc(N)n2)s1
- outcome [1]: inactive
- outcome [5]: inactive
- outcome [6]: inactive
- outcome [7]: inactive
- fold change [8, 11]: 1 (inactive)
- fold change [8, 12]: 0.762
- cell count [8, 13]: 8520
- cell count [8, 14]: 8520
- z-score [9, 15]: -0.255 (inactive)
- z-score [9, 16]: 0.678

Structure (SMILES): CC(C)(C)NC(=O)Nc1cccc(Nc2ncc(F)c(NC(C)(C)CO)n2)c1
- outcome [1]: inactive
- outcome [4]: inactive
- AC50 [5]: 4.68 µM (active)
- outcome [3]: inactive

Structure (SMILES): CC(=O)NC(C)c1ccc(Oc2ccc(OC(C)C)cc2)cc1 (centres undefined)
- outcome [1]: inactive
- outcome [3]: inactive

Structure (SMILES): Nc1nc(N)c(N=O)c(OCC2CCCCC2)n1
- AC50 [1]: 14.8 µM (active)
- AC50 [2]: 4.69 µM (active)
- AC50 [3]: 14.8 µM (active)
- IC50 [7]: 14.8 µM (active)
- fold change [8, 11]: 0.992 (inactive) and 0.824 (inactive)
- fold change [8, 12]: 0.923 and 0.352
- cell count [8, 13]: 8650 and 6730
- cell count [8, 14]: 8720 and 8160
- SSMD [10]: 2.32
- cell count [10]: 6960
- plate-normalised HSF1 focus index [10]: 1.14 (inactive)
- z-score [9, 15]: -0.213 (inactive)
- z-score [9, 16]: -2.45

Structure (SMILES): CCCCOCCOc1nc(-c2ccc(C(=O)O)c(F)c2)sc1C
- outcome [1]: inactive
- outcome [4]: inactive
- outcome [6]: inactive
- outcome [7]: inactive

Structure (SMILES): O=c1[nH]nc(OCCCc2ccc(Cl)cc2)c(NCc2cccnc2)c1Br
- AC50 [1]: 23.5 µM (active)
- AC50 [2]: 18.7 µM (active)
- AC50 [3]: 18.7 µM (active)

Structure (SMILES): CC(=O)NCCC(=O)N[C@@H](CCC(N)=O)C(=O)N[C@@H](CO)C(=O)N[C@@H](CCC(N)=O)C(=O)N[C@@H](CCC(N)=O)C(=O)N[C@H](C(=O)N[C@@H](Cc1ccccc1)C(=O)N[C@]1(C)CCCCCC/C=C\CCC[C@@](C)(C(=O)N[C@@H](CCC(N)=O)C(=O)N[C@@H](CC(N)=O)C(N)=O)NC(=O)[C@H](CC(C)C)NC(=O)[C@H](CC(C)C)NC(=O)[C@@H](CCCNC(=N)N)NC(=O)[C@H](Cc2c[nH]c3ccccc23)NC(=O)[C@H](CC(C)C)NC(=O)[C@H](CC(N)=O)NC1=O)[C@H](C)O
- outcome [1]: inactive
- outcome [5]: inactive
- outcome [6]: inactive
- outcome [7]: inactive

Structure (SMILES): COc1ccc(-c2c(-c3ccc(O)cc3O)n[nH]c2C)cc1
- outcome [1]: inactive
- outcome [4]: inactive
- outcome [5]: inactive
- outcome [3]: inactive
- outcome [7]: inactive
- fold change [8, 11]: 0.931 (inactive)
- fold change [8, 12]: 0.724
- cell count [8, 13]: 7090
- cell count [8, 14]: 7620
- z-score [9, 15]: 0.614 (inactive)
- z-score [9, 16]: -0.216
